Results taken from PubChem BioAssay AID434989 (The Scripps Research Institute Molecular Screening Center, 2010).
Hit rate of the full screen: of about 330,000 compounds, about 1,400 (0.42%) were called active.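 How the source made its calls: active means inhibition above its plate's threshold, mean inhibition of all tested compounds on the plate plus 3 SD (cut at about 37% in these data); inactive means the rest.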 Shown is part of a subset that was picked to be rich in actives.

Biological target: Orexin/Hypocretin receptor type 1 (Homo sapiens) (UniProt O43613)
Sequence (O43613 whole entry, looked up): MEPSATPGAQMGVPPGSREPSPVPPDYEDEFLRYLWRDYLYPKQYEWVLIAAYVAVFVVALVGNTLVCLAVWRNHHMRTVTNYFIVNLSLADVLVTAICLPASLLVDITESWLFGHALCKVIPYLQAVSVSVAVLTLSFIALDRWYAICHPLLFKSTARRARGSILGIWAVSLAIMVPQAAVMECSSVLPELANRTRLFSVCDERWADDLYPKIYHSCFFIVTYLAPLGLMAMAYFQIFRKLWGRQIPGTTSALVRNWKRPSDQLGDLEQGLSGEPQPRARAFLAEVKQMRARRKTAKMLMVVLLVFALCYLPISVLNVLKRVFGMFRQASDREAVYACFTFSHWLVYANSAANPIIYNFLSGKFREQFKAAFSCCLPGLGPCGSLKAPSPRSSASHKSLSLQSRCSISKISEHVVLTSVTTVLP
Test: blockers of orexin-A calcium signaling via HCRTR1 – fluorescence, CHO/OX1R cells, Fluo-8 calcium, primary screen (AID 434989);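 further: 0% = orexin A challenge wells and 100% = SB-334867-A antagonist wells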
Conditions: Fluo-8 calcium fluorescence, at 5 µM, hits give high values

inhibition, active:
COc1ccc(C(=O)NC2CCCc3c2cnn3-c2cccc(C)c2C)c(OC)n1 (configuration not stated) 44.8%
Cc1nn(C)cc1N1C(=O)c2cccc3c(N)ccc(c23)C1=O 38.4%
CN(c1ccccc1)S(=O)(=O)c1cccc(NC(=O)Cc2ccc(Cl)cc2)c1 42.1%
CCOc1ccc(CCNC(=O)C(CC)n2nc(C)n3c(cc4sccc43)c2=O)cc1OCC (configuration not stated) 64.5%
CN(C(=O)CN(CCO)CC(=O)N(C)C(C)(C)Cc1ccccc1)C(C)(C)Cc1ccccc1 68.2%
N#C/C(=C1\CCCN1)c1nc(-c2ccccc2)cs1 52.9%
COc1cc(OC)cc(C(=O)N[C@H](C(=O)OCC(=O)NC(C)c2ccccc2)C(C)C)c1 (some centres not stated) 59%
Cc1cc2nc3c(=O)n(Cc4ccccc4)c(=O)[nH]c3nc2cc1N 54.6%
COc1ccc(NS(=O)(=O)c2ccc(NC(=S)NC(=O)CC(C)C)cc2)cc1 50.3%

inhibition, inactive:
Cn1c2ccccc2c(=O)c2c(=O)n(Cc3ccco3)c(COc3ccccc3)nc21 -11.8%
CN(C(=O)c1cccc(NC(=O)Cc2ccc([N+](=O)[O-])cc2)c1)C1CCC1 -24%
Cc1ccc(-n2[nH]c(C)c(/C=N/NC(=O)c3cccc([N+](=O)[O-])c3)c2=O)cc1C 7.53%
COc1ccc(S(=O)(=O)N(C)C[C@H]2Oc3ccc(NS(=O)(=O)c4cccs4)cc3CC(=O)N([C@H](C)CO)C[C@H]2C)cc1 -17.2%
NS(=O)(=O)c1cccc(NC(=O)COC(=O)c2cc([N+](=O)[O-])ccc2N2CCCC2)c1 -7.78%
Cc1ccc(C(=O)OCc2nc(N)nc(Nc3ccccc3C)n2)cc1 -15.1%
Fc1ccccc1-c1cc2cc3c(cc2cn1)OCO3 38.1%
COCCNC(=S)N/N=C/c1c(C)[nH]c2ccccc12 -0.83%
CN(C)C(=O)CCc1ccc2c3c([nH]c2c1)[C@]1(CCC2CCCC2)[C@@H](C(=O)N2CCOCC2)C[C@H](CC(=O)NCc2ccco2)C(=O)N1CC3 -19.7%
N#CC(=C1CCCC1)c1nc(-c2ccc(Cl)cc2)cs1 -23.8%
COc1cc(NS(=O)(=O)c2ccc(NC(C)=O)cc2)cc(OC)c1 9.3%
CC(NC(=O)COC(=O)CCC(=O)c1ccc(Cl)cc1)c1ccccc1 (configuration not stated) -2.79%
C[N+](C)(CCCCCC[N+](C)(C)CCCN1C(=O)c2cccc3cccc(c23)C1=O)CCCN1C(=O)c2cccc3cccc(c23)C1=O -0.77%
O=C(NCC(=O)N1CCCC(C(F)(F)F)C1)c1ccccc1F (configuration not stated) 0.97%
CC(C)(C)OC(=O)C[C@@H]1C/C=C\C[C@@H](CC(=O)NCCO)C(=O)N[C@H](Cc2c[nH]c3ccccc23)COC1=O -10.6%
COC(=O)c1cccc(NC(=O)c2cccc(N3C(=O)CCC3=O)c2)c1 13.2%
O=C(Cn1ccc2cc(S(=O)(=O)N3CCCC3)ccc21)NCc1ccccc1 -25.5%
C=CC[C@@H](Cc1ccc(F)cc1)C(=O)OC[C@H]1CCCN1C(=O)[C@H](CC=C)CC(=O)N(CCO)Cc1ccccc1 24.4%
COc1cc(OC)cc(C(=O)NC(C(=O)N2CCC2)C(C)C)c1 (configuration not stated) -9.6%
O=C(O)c1ccc2c3c(cccc13)C(=O)N(OS(=O)(=O)c1ccccc1)C2=O -7.84%
CN(C)CCNC(=O)c1[nH]nc2c1CCc1ccccc1-2 -12%
CCN(CC)CCCNC(=O)CCc1ccccc1 -15%
Cn1nnnc1SCC(=O)Nc1nc2ccccc2s1 -5.36%
CN(CC(=O)Nc1ccc(OC(F)F)cc1)S(=O)(=O)/C=C/c1ccccc1 -20%
O=C(COC(=O)C1CCCO1)Nc1nc(-c2ccc(F)cc2)cs1 (configuration not stated) -7.58%
CCOC(=O)[C@H]1[C@H]2COc3ccccc3[C@@H]2N2C(=O)CN(Cc3ccccc3)C(=O)[C@@]12C -30.6%
Cc1ccc(NC(=O)COC(=O)C2CC2)cc1S(=O)(=O)N1CCOCC1 0.29%
CCOC(=O)COn1c(=O)c(-c2ccc(OCC)cc2)[n+]([O-])c2ccccc21 -31.8%
CCN(CC)C(=O)[C@H]1CC(CC(=O)NCc2ccco2)C(=O)N2CCc3c([nH]c4ccccc34)[C@]12C (some centres not stated) -11.1%
CCOc1ccc(N2CC(C(=O)NCCN3C(=O)S/C(=C\c4cccnc4)C3=O)CC2=O)cc1 (configuration not stated) -17.9%
CCN(CC)c1ccc(/C=N/NC(=O)CNC(=O)c2cccnc2)cc1 -5.59%
CCOc1ccc(NC(=O)NNC(=O)c2ccc(Cl)cc2Cl)cc1 -32.5%
COc1cc(/C=C/C(=O)Nc2ccc(OC)c(S(=O)(=O)N3CCOCC3)c2)ccc1OCC#N 9.74%
c1ccc(-c2cc3c(NCC4COc5ccccc5O4)ncnc3s2)cc1 (configuration not stated) -20%
S=C(NCC1COc2ccccc2O1)Nc1ccc(Br)cc1 (configuration not stated) 15.9%
O=C(CCC(=O)OCc1ccc(Cl)cc1)Nc1ccccc1 -9.06%
O=C(Nc1ccc(C(=O)N2CCCCC2)cc1)c1cccc([N+](=O)[O-])c1 1.86%
COc1ccc2[nH]c3c(c2c1)CCN1C(=O)C(CC(=O)NCCCN(C)C)C[C@H](C(=O)N2CCOCC2)[C@@]31CCC1CCCC1 (some centres not stated) -21.8%
CC(C)(C)c1ccc(/C=C/C(=O)Nc2ncccn2)cc1 -7.7%
COc1ccc(CNC(=O)CNC(=O)c2sc3ccccc3c2Cl)cc1OC -23.5%
Cc1ccc(S(=O)(=O)N(C)c2ccc(OCC(=O)OCc3ccc(C#N)cc3)cc2)cc1 0.88%
CCC(C(=O)NCc1ccc(OC)cc1)n1nc(C)n2c(cc3occc32)c1=O (configuration not stated) -43.4%
CCCCNc1c(-c2ccc(OC)c(Sc3ccc(OC)cc3)c2)nc2ccc(Cl)cn12 -30.4%
